Assay results published in PubChem BioAssay (Tox21).
Inconclusive results are not listed. Active and inactive are the calls of the source. Unless noted, the call rests on the fitted dose curve; in most records, active means well fitted curve in the direction sought with a large enough effect in the repeat runs; inconclusive means weak or mixed curves; inactive means no such curve, though single readings can be large; an effect the other way counts as inactive or inconclusive.

Experiments:
[1] = A CellTox Green Cytotoxicity Assay to monitor cytotoxicity in HEK293 cells - 32 hour (AID 1224881); further: nearly all actives have a fitted effect of over 40% in size
How it was run: (§1)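 HEK293 cells premixed with CellTox Green dye were seeded at 600 cells/well and left 5 h at 37 C/5% CO2 before pin transfer of 23 nL compound in DMSO. Fluorescence from dye bound to dead-cell DNA was read during 40 h treatment.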

[2] = A CellTox Green Cytotoxicity Assay to monitor cytotoxicity in HepG2 cells - 0 hour (AID 1224882); further: nearly all actives have a fitted effect of over 35% in size
How it was run: (§2)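 HepG2 cells were seeded together with the CellTox Green dye at 600 cells/well, left 5 h at 37 C/5% CO2, then given compounds in DMSO. Fluorescence from dye bound to dead-cell DNA was read repeatedly over 40 h of treatment at 37 C.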

[3] = A CellTox Green Cytotoxicity Assay to monitor cytotoxicity in HepG2 cells - 32 hour (AID 1224883); further: nearly all actives have a fitted effect of over 50% in size
How it was run: as §2

[4] = A CellTox Green Cytotoxicity Assay to monitor cytotoxicity in HEK293 cells - 8 hour (AID 1224884); further: nearly all actives have a fitted effect of over 35% in size
How it was run: as §1

[5] = qHTS RealTime-Glo MT Cell Viability Assay in HepG2 cells - 16 hour (AID 1224885); further: nearly all actives have a fitted effect of over 50% in size
How it was run: (§3)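 HepG2 suspension premixed with RealTime-Glo reagents is plated at 600 cells per well and left 5 h at 37 C/5% CO2. Compounds in DMSO then go in, and bioluminescence reflecting viable cell number is recorded over 40 h.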

[6] = qHTS RealTime-Glo MT Cell Viability Assay in HEK293 cells - 24 hour (AID 1224886); further: top concentration of the series differs between compounds; nearly all actives have a fitted effect of over 50% in size
How it was run: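 Reads taken at 0, 8, 16, 24, 32 and 40 h from the same wells. HEK293 cells (600/well) carried RealTime-Glo reagents from seeding, with compound added after a 5 h settle at 37 C.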

[7] = qHTS RealTime-Glo MT Cell Viability Assay in HEK293 cells - 8 hour (AID 1224887); further: top concentration of the series differs between compounds; nearly all actives have a fitted effect of over 50% in size
How it was run: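 HEK293 cells mixed with RealTime-Glo reagents (NanoLuc plus cell-permeant prosubstrate) at 600 cells/well, preincubated 5 h at 37 C/5% CO2, then given 23 nL compound in DMSO. Nonlytic luminescence from viable cells was read at 0, 8, 16, 24, 32 and 40 h.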

[8] = A CellTox Green Cytotoxicity Assay to monitor cytotoxicity in HEK293 cells - 16 hour (AID 1224888); further: nearly all actives have a fitted effect of over 35% in size
How it was run: as §1

[9] = qHTS RealTime-Glo MT Cell Viability Assay in HepG2 cells - 0 hour (AID 1224889); further: nearly all actives have a fitted effect of over 50% in size
How it was run: as §3

[10] = A CellTox Green Cytotoxicity Assay to monitor cytotoxicity in HepG2 cells - 8 hour (AID 1224890); further: nearly all actives have a fitted effect of over 45% in size
How it was run: as §2

[11] = qHTS assay to identify small molecule antagonists of the estrogen receptor alpha (ER-alpha) signaling pathway using the BG1 cell line in the presence of 0.1 nM 17-beta-estradiol - cell viability counter screen (AID 1259241); further: nearly all actives have a fitted effect of over 40% in size
How it was run: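 Live-cell protease activity (CellTiter-Fluor fluorescence, 30 min) was read in the same wells after VM7Luc4E2 cells had been exposed to compounds with 0.1 nM 17beta-estradiol for 22 hr at 37C.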

[12] = qHTS assay to identify small molecule antagonists of the androgen receptor (AR) signaling pathway using the MDA cell line in the presence of 0.5 nM R1881 - cell viability counter screen (AID 1259242); further: nearly all actives have a fitted effect of over 45% in size
How it was run: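 MDA-kb2 cells (human breast carcinoma, stably carrying MMTV-luciferase reporter) were exposed to compounds with 0.5 nM R1881 (final) for 16 hr at 37C, 0% CO2; viability then read as live-cell protease fluorescence (CellTiter-Fluor, 30 min) in the same wells.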

[13] = molecular target: Estrogen receptor (Homo sapiens) (UniProt P03372); assay: qHTS assay to identify small molecule antagonists of the estrogen receptor alpha (ER-alpha) signaling pathway using the BG1 cell line in the presence of 0.1 nM 17-beta-estradiol (AID 1259244); further: nearly all actives have a fitted effect of over 50% in size
How it was run: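 VM7Luc4E2 cells (endogenous full-length ER-alpha, stable 4xERE-luciferase) were grown 5 days in phenol red-free medium with charcoal-stripped FBS, then exposed 22 h at 37C to compounds plus 0.1 nM (final) 17beta-estradiol; ONE-Glo luminescence read-out.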

[14] = qHTS assay to identify small molecule HDAC inhibitors (AID 1259364); further: top concentration of the series differs between compounds; nearly all actives have a fitted effect of over 45% in size
How it was run: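 Wild-type HCT-116 cells were plated overnight, exposed to compounds for 2 h at 37 °C, then given HDAC-Glo class I/II luminogenic reagent for 30 min at room temperature before luminescence was read.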

[15] = qHTS assay to identify small molecule HDAC inhibitors - cell viability counter screen (AID 1259365)
How it was run: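 HCT-116 (wild type), 1,500 cells/well, overnight 37C/5% CO2; compound in DMSO 2hr; CellTiter-Glo 30min RT; luminescence read.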

[16] = qHTS assay to identify small molecule agonists of the sonic hedgehog signaling (Shh) pathway - cell viability counter screen (AID 1259366); further: nearly all actives have a fitted effect of over 50% in size
How it was run: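 CellTiter-Fluor fluorescence read-out, 1 hr at 37C, added after 23hr compound exposure. Cells: 3T3 Gli1-Luc, an NIH/3T3 clone with stably integrated Gli1-Luc reporter, plated 4hr before compound.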

[17] = qHTS assay to identify small molecule phospholipidosis (PLD) inducers (AID 1259344; active means well fitted curve in the direction sought with a large enough effect; an effect the other way counts as inactive or inconclusive)
How it was run: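 HepG2 cells on collagen I, attached 4 h at 37 C, were co-treated with compound and LipidTOX Red dye for 24 h at 37 C, then fixed with paraformaldehyde plus Hoechst 33342 and imaged by high-content microscopy for phospholipid accumulation.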

[18] = qHTS assay to identify small molecule antagonists of the sonic hedgehog signaling (Shh) pathway - cell viability counter screen (AID 1259367); further: nearly all actives have a fitted effect of over 55% in size
How it was run: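 NIH/3T3-derived Gli1-Luc reporter cells (2,000 per well) rested 4 hr at 37 C, then received DMSO compounds plus conditioned medium. After 23 hr of treatment, CellTiter-Fluor was added for 1 hr at 37C and fluorescence read.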

[19] = qHTS assay to identify small molecule agonists of the sonic hedgehog signaling (Shh) pathway (AID 1259368; calls by dose curve; further: series mostly up to about 92 µM; nearly all actives have a fitted effect of over 15% in size)
How it was run: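 NIH/3T3-derived 3T3Gli1-Luc cells carrying a stably integrated Gli1 response element–firefly luciferase reporter were plated, left 4 hr at 37 C, then given compounds in DMSO for 24 hr. Luminescence was read 30 min after adding luciferase reagent.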

[20] = molecular target: Androgen receptor (Homo sapiens) (UniProt P10275); assay: qHTS assay to identify small molecule antagonists of the androgen receptor (AR) signaling pathway using the MDA cell line in the presence of 0.5 nM R1881 (AID 1259243); further: nearly all actives have a fitted effect of over 50% in size
How it was run: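 MDA-kb2 human breast carcinoma cells carrying an MMTV-luciferase reporter (AR- and GR-responsive) were plated, rested 5 hr at 37C, dosed with compounds, then stimulated with 0.5 nM R1881 (final) for 16 hr; luminescence was read after ONE-Glo.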
On the % scale 0 is the no-effect control and ±100 the full control effect.

Chain of Androgen receptor (Homo sapiens) (P10275 whole entry, looked up): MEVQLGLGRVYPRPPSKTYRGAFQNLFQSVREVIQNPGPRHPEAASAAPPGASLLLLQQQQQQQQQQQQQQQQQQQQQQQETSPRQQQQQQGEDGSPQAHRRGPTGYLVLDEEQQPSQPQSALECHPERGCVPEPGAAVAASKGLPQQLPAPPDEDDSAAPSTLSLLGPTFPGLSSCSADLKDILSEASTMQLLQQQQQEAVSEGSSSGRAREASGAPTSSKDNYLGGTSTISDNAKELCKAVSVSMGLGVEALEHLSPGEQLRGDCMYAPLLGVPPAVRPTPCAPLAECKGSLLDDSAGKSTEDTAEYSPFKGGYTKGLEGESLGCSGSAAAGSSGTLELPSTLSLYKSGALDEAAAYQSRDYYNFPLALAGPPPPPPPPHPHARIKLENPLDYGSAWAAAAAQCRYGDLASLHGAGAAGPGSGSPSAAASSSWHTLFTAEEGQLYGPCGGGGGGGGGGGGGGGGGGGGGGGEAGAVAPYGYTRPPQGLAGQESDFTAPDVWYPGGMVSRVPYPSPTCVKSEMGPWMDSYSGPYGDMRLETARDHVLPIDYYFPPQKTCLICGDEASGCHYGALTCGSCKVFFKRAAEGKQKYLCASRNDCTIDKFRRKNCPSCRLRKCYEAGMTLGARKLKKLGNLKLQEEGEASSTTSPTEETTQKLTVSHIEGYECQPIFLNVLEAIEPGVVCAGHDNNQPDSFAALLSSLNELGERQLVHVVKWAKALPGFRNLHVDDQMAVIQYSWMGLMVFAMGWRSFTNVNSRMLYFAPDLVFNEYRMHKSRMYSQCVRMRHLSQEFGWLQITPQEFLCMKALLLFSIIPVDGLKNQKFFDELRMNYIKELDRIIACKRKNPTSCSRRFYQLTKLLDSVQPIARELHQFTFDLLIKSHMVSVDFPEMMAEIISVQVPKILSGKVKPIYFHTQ
Chain of Estrogen receptor (Homo sapiens) (P03372 whole entry, looked up): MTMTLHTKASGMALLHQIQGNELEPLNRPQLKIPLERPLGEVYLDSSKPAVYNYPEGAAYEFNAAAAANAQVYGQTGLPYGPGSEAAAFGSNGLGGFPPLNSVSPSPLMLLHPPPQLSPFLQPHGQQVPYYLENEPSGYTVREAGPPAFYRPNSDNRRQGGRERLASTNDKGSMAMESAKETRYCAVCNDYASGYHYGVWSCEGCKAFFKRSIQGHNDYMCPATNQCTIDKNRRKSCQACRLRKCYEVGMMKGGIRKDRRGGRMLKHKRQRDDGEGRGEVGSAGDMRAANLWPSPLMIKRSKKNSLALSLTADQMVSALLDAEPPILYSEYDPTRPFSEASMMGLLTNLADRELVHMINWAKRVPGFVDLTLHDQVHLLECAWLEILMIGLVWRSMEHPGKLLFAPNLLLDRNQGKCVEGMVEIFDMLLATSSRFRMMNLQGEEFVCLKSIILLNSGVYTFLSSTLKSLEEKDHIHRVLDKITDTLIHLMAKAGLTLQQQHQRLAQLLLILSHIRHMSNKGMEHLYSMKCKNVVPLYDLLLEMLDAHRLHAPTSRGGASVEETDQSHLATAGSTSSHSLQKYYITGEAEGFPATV

Oc1c(Cl)cccc1Cl
inactive: Potency [1] | outcome [2] | Potency [3] | Potency [4] | Potency [5] | Potency [6] | Potency [7] | Potency [8] | Potency [9] | Potency [10] | outcome [11] | outcome [12] | Potency [13] | Potency [14] | outcome [15] | Potency [16]

CC(=O)Nc1cc([As](=O)(O)O)ccc1O
inactive: Potency [1] | outcome [2] | Potency [3] | Potency [4] | Potency [5] | Potency [6] | Potency [7] | Potency [8] | Potency [9] | Potency [10] | outcome [11] | outcome [12] | Potency [13] | outcome [17] | Potency [14] | outcome [15] | Potency [16] | Potency [18]

O=[N+]([O-])c1ccc2c3c(cccc13)CC2
inactive: Potency [1] | outcome [2] | Potency [3] | Potency [4] | Potency [5] | Potency [6] | Potency [7] | Potency [8] | Potency [9] | Potency [10] | outcome [11] | outcome [12] | Potency [13] | Potency [14] | outcome [15] | Potency [16] | Potency [18] | outcome [19]

Nc1cc2c3c(c1)C(c1ccccc1)=N[C@@H](NC(=O)c1cccnc1)C(=O)N3CC2
inactive: Potency [1] | outcome [2] | Potency [3] | Potency [4] | Potency [5] | Potency [6] | Potency [7] | Potency [8] | Potency [9] | Potency [10] | outcome [11] | outcome [12] | Potency [13] | Potency [14] | outcome [15] | Potency [16] | Potency [18] | outcome [19]

O=c1oc2ccccc2c(O)c1C1CCCc2ccccc21 (stereo not drawn)
inactive: Potency [1] | outcome [2] | Potency [3] | Potency [4] | Potency [5] | Potency [6] | Potency [7] | Potency [8] | Potency [9] | Potency [10] | outcome [11] | outcome [12] | Potency [13] | Potency [14] | outcome [15] | Potency [16] | Potency [18] | outcome [19]

CCN(CC)C(C)C(=O)c1ccccc1 (stereo not drawn)
inactive: Potency [1] | outcome [2] | Potency [3] | Potency [4] | Potency [5] | Potency [6] | Potency [7] | Potency [8] | Potency [9] | Potency [10] | outcome [11] | outcome [12] | Potency [20] | Potency [13] | outcome [17] | Potency [14] | outcome [15] | Potency [16] | Potency [18]

N#CCCC#N
inactive: Potency [1] | outcome [2] | Potency [3] | Potency [4] | Potency [5] | Potency [6] | Potency [7] | Potency [8] | Potency [9] | Potency [10] | outcome [11] | outcome [12] | Potency [13] | Potency [14] | outcome [15] | Potency [16] | Potency [18] | outcome [19]

COC(=O)C(c1ccccc1)C1CCCCN1 (stereo not drawn)
inactive: Potency [1] | outcome [2] | Potency [3] | Potency [4] | Potency [5] | Potency [6] | Potency [7] | Potency [8] | Potency [9] | Potency [10] | outcome [11] | outcome [12] | Potency [20] | Potency [13] | outcome [17] | Potency [14] | outcome [15] | Potency [16]

N#CCBr
inactive: Potency [1] | outcome [2] | Potency [3] | Potency [4] | Potency [5] | Potency [6] | Potency [7] | Potency [8] | Potency [9] | Potency [10] | outcome [11] | outcome [12] | Potency [13] | Potency [14] | outcome [15] | Potency [16] | outcome [19]

CC1=C(C(=O)O)N2C(=O)[C@@H](N)[C@H]2SC1
inactive: cytotoxicity increase [1] -10.4% [at 15.8 µM] | cytotoxicity [2] -6.07% [at 15.8 µM] | cytotoxicity increase [3] -8.31% [at 15.8 µM] | cytotoxicity increase [4] -10.6% [at 15.8 µM] | activity change, negative = cytotoxic [5] 0.0678% [at 15.8 µM] | activity change, negative = cytotoxicity [6] -0.764% [at 15.8 µM] | activity change, negative = cytotoxicity [7] -0.746% [at 15.8 µM] | activity change [8] -1.57% [at 15.8 µM, active compounds read high] | activity change, negative = cytotoxicity [9] -0.386% [at 15.8 µM] | cytotoxicity increase [10] -7.33% [at 15.8 µM] | activity change, negative = cytotoxicity [11] 0.956% [at 19 µM] | viability change, negative = cytotoxic [12] 2.31% [at 19 µM] | activity, negative = inhibition [20] 15.5% [at 19 µM] | activity change, negative = inhibition [13] 0.965% [at 19 µM] | activity change, negative = inhibition [14] 5.61% [at 19 µM] | activity change, negative = cytotoxicity [15] 3.22% [at 19 µM] | viability change, negative = cytotoxic [16] -3.69% [at 19 µM] | viability change, negative = cytotoxic [18] 2.83% [at 19 µM] | activity change [19] 0.0682% [at 18.9 µM]

CC(C)NCC(O)c1ccc(N)c(C#N)c1 (stereo not drawn)
inactive: Potency [1] | outcome [2] | Potency [3] | Potency [4] | Potency [5] | Potency [6] | Potency [7] | Potency [8] | Potency [9] | Potency [10] | outcome [11] | outcome [12] | Potency [13] | outcome [17] | Potency [14] | outcome [15] | Potency [16] | outcome [19]

CCC(C)n1c(=O)[nH]c(C)c(Br)c1=O (stereo not drawn)
inactive: Potency [1] | outcome [2] | Potency [3] | Potency [4] | Potency [5] | Potency [6] | Potency [7] | Potency [8] | Potency [9] | Potency [10] | outcome [11] | outcome [12] | Potency [13] | Potency [14] | outcome [15] | Potency [16]

CC1(C)CON(Cc2ccccc2Cl)C1=O
inactive: Potency [1] | outcome [2] | Potency [3] | Potency [4] | Potency [5] | Potency [6] | Potency [7] | Potency [8] | Potency [9] | Potency [10] | outcome [11] | outcome [12] | Potency [13] | Potency [14] | outcome [15] | Potency [16] | Potency [18] | outcome [19]

COC(=O)c1ccccc1S(=O)(=O)NC(=O)N(C)c1nc(C)nc(OC)n1
inactive: Potency [1] | outcome [2] | Potency [3] | Potency [4] | Potency [5] | Potency [6] | Potency [7] | Potency [8] | Potency [9] | Potency [10] | outcome [11] | outcome [12] | Potency [13] | Potency [14] | outcome [15] | Potency [16] | Potency [18] | outcome [19]

CC(C(=O)c1ccccc1)N(C)C (stereo not drawn)
inactive: Potency [1] | outcome [2] | Potency [3] | Potency [4] | Potency [5] | Potency [6] | Potency [7] | Potency [8] | Potency [9] | Potency [10] | outcome [11] | outcome [12] | Potency [20] | Potency [13] | Potency [14] | outcome [15] | Potency [16] | Potency [18] | outcome [19]
